Test results: PubChem BioAssay (NCI)
About 79,000 compounds went through this panel and 15% of them were active in at least one assay; those are over-represented in the sample as a whole. A number with no mark means an inactive call. The source made the active and inactive calls. Cut-off read from the data, not from the text of the source: active = growth inhibition above about 70%; inactive = the rest.

Assay: NCI Yeast Anticancer Drug Screen. Data for the mec2-1 strain (AID 157)
Details: S. cerevisiae mec2-1 strain, at 50.0 µM, stronger effect = higher value
Summary of the method: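 Growth inhibition is read against vehicle-treated controls after compound exposure of the mec2-1 yeast strain, which is defective in DNA damage repair or cell cycle control.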
`O=[N+]([O-])c1cccc(/C=C/C=C/c2ccc(Cl)c(Cl)c2)c1` showed a growth inhibition of 9.3%. `COC1/C=C\OC2(C)Oc3c(C)c(O)c4c(O)c(c5[nH]cnc5c4c3C2=O)NC(=O)/C(C)=C\C=C\C(C)C(O)C(C)C(O)C(C)C(OC(C)=O)C1C` (stereo not given) showed a growth inhibition of 3.8%. With `COc1cc(/C=C/C=C2\CC(C)C/C(=C\C=C\c3ccc(O)c(OC)c3)C2=O)ccc1O` (stereo not given) the growth inhibition was 8.3%. In the case of `Cc1cccc(C)c1NC(=O)CCC(=O)NC(N)=NC#N`, the growth inhibition is reported as -23.8%. Compound `CCCc1nc2ccccc2c(=O)n1/N=C/c1ccc(Cl)cc1` has a growth inhibition of 7.3%. Work on `C=CCN(CC=C)C(=O)C(=C)C` yielded a growth inhibition of -0.05%. `O=C(Cc1nc(-c2ccccc2)cc(=O)n1-c1ccccc1Cl)c1ccncc1` showed a growth inhibition of 12.5%. With `COc1ccc(/C=N/NC(=O)CCCCCCCCC(=O)N/N=C/c2ccc(OC)c(OC)c2)cc1OC` the growth inhibition was -13.4%. `CCC(CC)=C(c1ccc(C)cc1)c1ccc(C)cc1` showed a growth inhibition of -12.7%. With `CN(C)/C=C/c1ccnc2c1C(=O)c1ccccc1C2=O` the growth inhibition was 90.5% (active). For `CCN1C(=O)c2ccccc2C1=O`, the growth inhibition was -9.85%. Work on `CN(C(=O)c1ccccc1)C1CCCC(=O)CC1` (stereo not given) yielded a growth inhibition of -10%. `COc1ccc(C(CCOS(=O)(=O)c2ccc(Br)cc2)(c2ccc(OC)cc2)c2ccc(OC)cc2)cc1` showed a growth inhibition of 12.8%. `O=C(O)c1cc(C(=O)Nc2cccc3ccccc23)c(C(=O)O)cc1C(=O)Nc1cccc2ccccc12` showed a growth inhibition of 24.1%. With `C(=NCCSSCCN=Cc1ccccc1)c1ccccc1` the growth inhibition was 10.3%.
